According to PubChem BioAssay:
Where “and” joins values, the source holds several entries; their conditions need not be identical. Identical values can stand only once. Calls of active or inactive are those of the source.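 The calls were made as follows, unless noted: active = thallium flux through the channel raised or lowered by more than 3 SD from vehicle-only wells, actives on both sides; inactive = the rest.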

Tests used:
[1] = molecular target: NAD(+) hydrolase SARM1 (Homo sapiens) (UniProt Q6SZW1); assay: blocking NAD cleavage by SARM1 SAM-TIR – cell lysate, NAD-Glo luminescence (AID 1508614;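 active = compound whose remaining NAD level is above about 45 nM, limit read from the data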;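 also: higher remaining NAD means stronger inhibition of SARM1 NADase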); conditions: SAM-TIR HEK293T lysate NADase, at 1 µM, stronger effect = higher value
Chain of NAD(+) hydrolase SARM1 (Homo sapiens) (Q6SZW1 whole entry, looked up, the tested form may be a part): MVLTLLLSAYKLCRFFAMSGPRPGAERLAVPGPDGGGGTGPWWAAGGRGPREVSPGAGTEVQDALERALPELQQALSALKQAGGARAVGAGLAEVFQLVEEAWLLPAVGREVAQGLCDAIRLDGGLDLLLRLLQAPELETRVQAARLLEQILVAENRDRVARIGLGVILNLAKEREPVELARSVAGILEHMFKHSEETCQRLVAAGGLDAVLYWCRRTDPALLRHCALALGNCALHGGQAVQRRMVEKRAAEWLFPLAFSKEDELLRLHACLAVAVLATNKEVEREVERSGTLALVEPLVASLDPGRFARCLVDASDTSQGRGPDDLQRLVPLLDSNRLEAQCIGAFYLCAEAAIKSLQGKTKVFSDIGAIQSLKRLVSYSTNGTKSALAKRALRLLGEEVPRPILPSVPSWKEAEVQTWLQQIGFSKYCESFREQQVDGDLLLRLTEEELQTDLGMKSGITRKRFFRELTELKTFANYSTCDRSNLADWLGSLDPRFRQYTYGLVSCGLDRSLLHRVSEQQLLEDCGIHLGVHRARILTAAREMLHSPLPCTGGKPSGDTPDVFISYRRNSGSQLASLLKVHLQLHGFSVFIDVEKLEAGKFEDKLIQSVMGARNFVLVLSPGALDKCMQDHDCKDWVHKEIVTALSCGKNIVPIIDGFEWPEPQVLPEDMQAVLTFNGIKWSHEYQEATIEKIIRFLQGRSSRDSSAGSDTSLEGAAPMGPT

[2] = molecular target: Mitogen-activated protein kinase 7 (Homo sapiens) (UniProt Q13164); assay: Gal4-ERK5 driven luciferase induction – cell-based, HTS, primary screen (AID 1508626;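 active = luciferase signal above three times the same-plate solvent-only control wells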;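 also: luciferase driven by Gal4-ERK5 fusion binding five Gal4 sites before minimal TATA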); conditions: HeLa Gal4-ERK5 transactivation, 18 h, at 5 µM, stronger effect = higher value
Chain of Mitogen-activated protein kinase 7 (Homo sapiens) (Q13164 whole entry, looked up, the tested form may be a part): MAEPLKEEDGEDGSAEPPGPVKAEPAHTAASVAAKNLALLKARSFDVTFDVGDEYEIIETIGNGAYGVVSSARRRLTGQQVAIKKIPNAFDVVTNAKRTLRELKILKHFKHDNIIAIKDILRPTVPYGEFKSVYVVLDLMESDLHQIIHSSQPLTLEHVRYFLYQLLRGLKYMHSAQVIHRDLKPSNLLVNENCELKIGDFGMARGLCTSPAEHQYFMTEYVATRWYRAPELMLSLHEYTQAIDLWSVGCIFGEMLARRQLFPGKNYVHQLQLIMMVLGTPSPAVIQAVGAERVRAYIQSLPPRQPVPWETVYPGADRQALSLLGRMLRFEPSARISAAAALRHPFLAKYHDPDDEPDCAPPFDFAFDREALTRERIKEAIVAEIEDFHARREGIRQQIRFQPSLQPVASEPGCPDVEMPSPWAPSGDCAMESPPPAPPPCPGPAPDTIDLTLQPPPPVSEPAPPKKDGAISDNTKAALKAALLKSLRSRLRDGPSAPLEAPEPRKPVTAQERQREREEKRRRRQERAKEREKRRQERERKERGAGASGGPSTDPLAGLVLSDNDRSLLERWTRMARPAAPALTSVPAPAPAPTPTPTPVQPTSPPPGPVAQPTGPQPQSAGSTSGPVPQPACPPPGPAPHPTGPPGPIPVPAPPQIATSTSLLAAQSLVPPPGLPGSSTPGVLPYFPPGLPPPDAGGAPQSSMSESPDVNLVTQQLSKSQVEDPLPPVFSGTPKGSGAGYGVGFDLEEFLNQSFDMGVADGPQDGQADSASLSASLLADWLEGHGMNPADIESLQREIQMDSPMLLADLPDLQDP

[3] = galactose survival enhancers in mitochondrial complex I cybrids – cell-based, galactose medium, ATP luminescence, primary screen (AID 1645843;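 active = z-score of at least 1.8 in each of two replicates, scored against plate mean and spread of sample wells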;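 also: positive z means more ATP and so rescue of galactose-driven cybrid death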); conditions: complex I mutant cybrid cells, 72 h, stronger effect = higher value
F380Y = assay: BK channel mutant inhibitors and activators – cell-based, U2OS BacMam, thallium flux, beta subunits, selectivity assay, profiling panel (AID 1259406); conditions: U2OS BacMam BK variants, at 30 µM;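 also: initial slope of Thallos dye fluorescence rise after thallium is added; log ratio against the mean of 0.3% DMSO vehicle wells on the same plate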
F380Y/beta1 = assay: as above; conditions: U2OS BacMam BK variants, at 30 µM

CN(C)CC[C@@H](c1ccc(Cl)cc1)c1ccccn1
active: log fold change Tl+ flux (F380Y) 0.112
inactive: remaining NAD [1] 10 nM | luciferase signal [2] 40 AU | z-score [3] -0.155 | log fold change Tl+ flux (F380Y/beta1) 0.0236

CC(=O)Nc1ccc(CC(=O)O)cc1
inactive: remaining NAD [1] 10 nM | z-score [3] 0.87 | log fold change Tl+ flux (F380Y) -0.0209 | log fold change Tl+ flux (F380Y/beta1) -0.00468

CCc1nn(CCCN2CCN(c3cccc(Cl)c3)CC2)c(=O)n1CCOc1ccccc1
active: log fold change Tl+ flux (F380Y) -0.403 | log fold change Tl+ flux (F380Y/beta1) -0.178
inactive: remaining NAD [1] 10 nM | z-score [3] -1.88 and -0.63 and -2.48

CCC(=O)O[C@]1(C(=O)SCF)[C@H](C)C[C@H]2[C@@H]3C[C@H](F)C4=CC(=O)C=C[C@]4(C)[C@@]3(F)[C@@H](O)C[C@@]21C
inactive: remaining NAD [1] 10 nM | z-score [3] 0.435 | log fold change Tl+ flux (F380Y) 0.0283 | log fold change Tl+ flux (F380Y/beta1) -0.0132

N#Cc1ccc(C(c2ccc(C#N)cc2)n2cncn2)cc1
inactive: remaining NAD [1] 10 nM | z-score [3] 0.515 and 0.315 | log fold change Tl+ flux (F380Y) -0.0169 | log fold change Tl+ flux (F380Y/beta1) 0.0204

CC(C)(O)c1ccccc1CC[C@@H](SCC1(CC(=O)O)CC1)c1cccc(/C=C/c2ccc3ccc(Cl)cc3n2)c1
active: log fold change Tl+ flux (F380Y) 0.278 | log fold change Tl+ flux (F380Y/beta1) 0.853
inactive: remaining NAD [1] 10 nM | z-score [3] 0.48

CC(=O)NS(=O)(=O)c1ccc(N)cc1
inactive: remaining NAD [1] 10 nM | luciferase signal [2] 64 AU | z-score [3] -0.2 | log fold change Tl+ flux (F380Y) -0.0156 | log fold change Tl+ flux (F380Y/beta1) 0.00907

C#C[C@]1(O)CC[C@H]2[C@@H]3[C@H](C)CC4=C(CCC(=O)C4)[C@H]3CC[C@@]21C
active: log fold change Tl+ flux (F380Y/beta1) 0.123
inactive: remaining NAD [1] 10 nM | z-score [3] -0.015 | log fold change Tl+ flux (F380Y) 0.0382

CN(C/C=C/C#CC(C)(C)C)Cc1cccc2ccccc12
inactive: remaining NAD [1] 10 nM | luciferase signal [2] 52 AU | z-score [3] -1.48 | log fold change Tl+ flux (F380Y) -0.0709 | log fold change Tl+ flux (F380Y/beta1) -0.00172

O=C(O)CCNC(=O)c1ccc(N=Nc2ccc(O)c(C(=O)O)c2)cc1
inactive: remaining NAD [1] 10 nM | z-score [3] 1.23 | log fold change Tl+ flux (F380Y) -0.00418 | log fold change Tl+ flux (F380Y/beta1) -0.0255

COC(=O)C1=C(C)NC(C)=C(C(=O)OC(C)C)C1c1cccc2nonc12 (configuration not stated)
inactive: remaining NAD [1] 10 nM | z-score [3] 1.15 | log fold change Tl+ flux (F380Y) 0.00609
active: log fold change Tl+ flux (F380Y/beta1) 0.106

CCOC(=O)C1=C(C)NC(C)=C(C(=O)OC)C1c1cccc(Cl)c1Cl (configuration not stated)
inactive: remaining NAD [1] 10 nM | z-score [3] -1.02 and -1.48 and 1.76 | log fold change Tl+ flux (F380Y) 0.00922 | log fold change Tl+ flux (F380Y/beta1) -0.0618

CCN1CC(CCN2CCOCC2)C(c2ccccc2)(c2ccccc2)C1=O (configuration not stated)
inactive: remaining NAD [1] 10 nM | z-score [3] 0.71 | log fold change Tl+ flux (F380Y) 0.0128 | log fold change Tl+ flux (F380Y/beta1) -0.0268

COc1ccc(C(=O)NCc2ccc(OCCN(C)C)cc2)cc1OC
inactive: remaining NAD [1] 14 nM | z-score [3] 0.35 and 0.59 | log fold change Tl+ flux (F380Y) -0.0346 | log fold change Tl+ flux (F380Y/beta1) -0.00341

CC(C)NCC(O)COc1ccc(COCCOC(C)C)cc1 (configuration not stated)
inactive: remaining NAD [1] 10 nM | luciferase signal [2] 84 AU | z-score [3] 0.495 and 0.79 and 0.73 | log fold change Tl+ flux (F380Y) 0.0667 | log fold change Tl+ flux (F380Y/beta1) 0.0784

CC(=O)OCC(=O)NCCCOc1cccc(CN2CCCCC2)c1
inactive: remaining NAD [1] 10 nM | z-score [3] 0.45 and 0.22 | log fold change Tl+ flux (F380Y) -0.0125 | log fold change Tl+ flux (F380Y/beta1) -0.015

CN1CCN(c2c(F)cc3c(=O)c(C(=O)O)cn4c3c2SCC4)CC1
inactive: remaining NAD [1] 10 nM | z-score [3] -0.175 and 0.05 | log fold change Tl+ flux (F380Y) 0.0311 | log fold change Tl+ flux (F380Y/beta1) 0.0284
